From PubChem BioAssay (NCATS) come the findings set out here.

Inconclusive results are not listed. Values without a mark were called inactive. Calls of active or inactive are those of the source. Calls follow the shape of the dose curve; as a rule, active = well fitted inhibition curve with a large enough effect; inconclusive = small, poorly fitted or top-dose-only effect; inactive = flat fitted curve, though single readings scatter.

Test [1] in a line: qHTS profiling for inhibitors of Plasmodium falciparum proliferation (AID 504749).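 As to activity, negative = inhibition: 0% = DMSO vehicle and full inhibition = artemisinin control.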 As to all read-outs here: nearly all actives have a fitted effect of over 60% in size. Conditions: P. falciparum in erythrocytes, SYBR Green DNA, 72 h; for activity, negative = inhibition: at 28.7 µM (top of the series). A digest of the protocol:
(§1)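 In a 72 h erythrocytic culture (37 C, humidified, 5% CO2) at 2.5% hematocrit and 0.3% starting parasitemia, compounds were tested; SYBR Green I in detergent lysis buffer stained parasite DNA overnight.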
For orientation: Quantitative high-throughput screening tests each substance at several concentrations.

The subject of another test is 3D7. The description is as above. As to conditions: P. falciparum in erythrocytes, SYBR Green DNA, 72 h; series mostly up to 28.7 µM. The method in brief: as §1
The next test has as its system 7G8. The description is as above. As to conditions: P. falciparum in erythrocytes, SYBR Green DNA, 72 h; series mostly up to 28.7 µM. The method in brief:
as §1

For a further test, the system named is AA1029. The description is as above. As to conditions: P. falciparum in erythrocytes, SYBR Green DNA, 72 h; series mostly up to 28.7 µM. The method in brief: as §1
In another test the test system is AS120. The description is as above. As to conditions: P. falciparum in erythrocytes, SYBR Green DNA, 72 h; series mostly up to 28.7 µM. A digest of the protocol: as §1
In a further test the test system is ATS189. Described as above. Conditions: P. falciparum in erythrocytes, SYBR Green DNA, 72 h; series mostly up to 28.7 µM. The method in brief: as §1
Potency is read from the fitted curve at half-maximal effect.

For `C[Si](C)(C)O[Si](C)(C)C`, the activity, negative = inhibition was 4.89% in test [1] (parasite line A) and 10.8% in test [1] (parasite line B). The Potency entry in the test with 3D7, with 7G8, with AA1029, with AS120 and in the test on ATS189 was “inactive” in each case.
Consider `Nc1nccs1`, for which the results for the activity, negative = inhibition in test [1] (parasite line A) and in test [1] (parasite line B) were 12.4% and 11.4%, respectively. The Potency entry in the test with 3D7, in the test on 7G8, in the test on AA1029, in the test with AS120 and in the test on ATS189 was “inactive” each time.
As to `CCCCCCOC(=O)c1cccnc1`, the activity, negative = inhibition in test [1] (parasite line A) is 6.05%; in test [1] (parasite line B), -29.8%. The Potency result in the test with 3D7, with 7G8, in the test on AA1029, in the test with AS120 and in the test on ATS189 was “inactive” in each case.
As for `CCCCC[C@H](O)/C=C/[C@@H]1[C@H]2C/C(=C/CCCC(=O)O)O[C@H]2C[C@H]1O`, the figures for the activity, negative = inhibition in test [1] (parasite line A) and in test [1] (parasite line B) were -0.331% and 0.715%, respectively. The Potency result in the test with 3D7, in the test on 7G8, in the test on AA1029, in the test on AS120 and with ATS189 was “inactive” each time.
On to `NC(=O)C1c2ccccc2CCc2ccccc21`, for which the activity, negative = inhibition is -4.87% in test [1] (parasite line A) and 8.64% in test [1] (parasite line B). The Potency entry in the test on 3D7, with 7G8, in the test on AA1029, with AS120 and in the test with ATS189 was “inactive” throughout.
On to `CC(C)NCC(O)COc1ccccc1-n1cccc1` (centres undefined), for which the activity, negative = inhibition in test [1] (parasite line A) was 18.2%; in test [1] (parasite line B) it was -1.41%. The Potency entry in the test on 3D7, in the test on AA1029, with AS120 and in the test with ATS189 was “inactive” in each case. Moreover, the Potency in the test on 7G8 is 7.08 µM (active).
As for `C=CC(=O)O`, the activity, negative = inhibition was 2.32% in test [1] (parasite line A) and 10.1% in test [1] (parasite line B). Further, the Potency result with 3D7, with 7G8, in the test with AA1029, in the test with AS120 and with ATS189 was “inactive” each time.
As to `O=C(O)CCCC/C=C(\c1ccccc1)c1cccnc1`, the figures for the activity, negative = inhibition in test [1] (parasite line A) and in test [1] (parasite line B) were 3.33% and 8.41%, respectively. Moreover, the Potency entry in the test with 3D7, in the test with 7G8, with AA1029, with AS120 and in the test on ATS189 was “inactive” each time.
In the case of `CCC(=O)c1ccc2c(c1)N(CCCN1CCN(CCO)CC1)c1ccccc1S2`, the Potency in test [1] (parasite line A) is 10 µM (active); in test [1] (parasite line B) it was 11.2 µM (active); with 3D7 it was 10 µM (active); in the test on 7G8, 11.2 µM (active); in the test with AA1029, 12.6 µM (active); in the test with AS120 it was 12.6 µM (active). Further, the Potency in the test with ATS189 was 12.6 µM (active).
Regarding `CC(CCc1ccc(O)cc1)NCC(O)c1ccc(O)cc1` (centres undefined), the activity, negative = inhibition is 1.25% in test [1] (parasite line A) and 15.8% in test [1] (parasite line B). The Potency entry in the test with 3D7, in the test on 7G8, in the test on AA1029, in the test on AS120 and with ATS189 was “inactive” in each case.
`NCCN`: the figures for the activity, negative = inhibition in test [1] (parasite line A) and in test [1] (parasite line B) were 5.04% and 2.26%, respectively. For the same molecule, the Potency entry in the test with 3D7, with 7G8, with AA1029, in the test with AS120 and with ATS189 was “inactive” each time.
On to `NCC[C@H](O)C(=O)N[C@@H]1C[C@H](N)[C@@H](O[C@H]2O[C@H](CN)[C@@H](O)[C@H](O)[C@H]2O)[C@H](O)[C@H]1O[C@H]1O[C@H](CO)[C@@H](O)[C@H](N)[C@H]1O`, for which the activity, negative = inhibition in test [1] (parasite line A) is 2.54%; in test [1] (parasite line B), 0.715%. Moreover, the Potency entry with 3D7, in the test on 7G8, in the test with AA1029, in the test on AS120 and in the test with ATS189 was “inactive” throughout.
In the case of `CCCCCCCCCCCC(=O)N(CCO)CCO`, the figures for the activity, negative = inhibition in test [1] (parasite line A) and in test [1] (parasite line B) were -3.5% and 9.6%, respectively. Besides, the Potency entry with 3D7, in the test on 7G8, with AA1029, with AS120 and in the test on ATS189 was “inactive” in each case.
For `CCCOC(=O)c1ccccc1O`, the values for the activity, negative = inhibition in test [1] (parasite line A) and in test [1] (parasite line B) were 3.1% and 6.22%, respectively. Also, the Potency result with 3D7, with 7G8, in the test on AA1029, with AS120 and with ATS189 was “inactive” in each case.
Turning to `Cc1ccc(S(=O)(=O)NCl)cc1`, the activity, negative = inhibition was -0.743% in test [1] (parasite line A) and 4.28% in test [1] (parasite line B). Besides, the Potency result in the test on 3D7, in the test on 7G8, in the test on AA1029, in the test on AS120 and in the test on ATS189 was “inactive” in each case.
As for `CCC(C(=O)NC(N)=O)c1ccccc1` (centres undefined), the results for the activity, negative = inhibition in test [1] (parasite line A) and in test [1] (parasite line B) were -3.47% and 11.3%, respectively. Also, the Potency entry in the test with 3D7, in the test on 7G8, in the test with AA1029, in the test with AS120 and with ATS189 was “inactive” each time.
As to `CNC(=O)OCc1cccc(COC(=O)NC)n1`, the figures for the activity, negative = inhibition in test [1] (parasite line A) and in test [1] (parasite line B) were 3.63% and 1.01%, respectively. For the same molecule, the Potency entry in the test with 3D7, with 7G8, in the test with AA1029, with AS120 and in the test on ATS189 was “inactive” each time.
`FC(F)(F)C(F)(F)C(F)(F)C(F)(F)C(F)(F)F`: the activity, negative = inhibition in test [1] (parasite line A) is 11%; in test [1] (parasite line B), 17.9%. The Potency result in the test on 3D7, in the test with 7G8, with AA1029, with AS120 and in the test on ATS189 was “inactive” throughout.
Turning to `FCOC(C(F)(F)F)C(F)(F)F`, the results for the activity, negative = inhibition in test [1] (parasite line A) and in test [1] (parasite line B) were 11.2% and -2.57%, respectively. Further, the Potency result with 3D7, in the test with 7G8, in the test with AA1029, in the test on AS120 and in the test with ATS189 was “inactive” throughout.
For the molecule `CC1=CC(=C(c2ccc(N)cc2)c2ccc(N)cc2)C=CC1=N`, the Potency was 1.41 µM (active) in test [1] (parasite line A); 1.26 µM (active) in test [1] (parasite line B); 0.891 µM (active) with 3D7; 5.01 µM (active) in the test on 7G8; 2.24 µM (active) in the test with AA1029; 2.24 µM (active) in the test on AS120. In addition, in the test with ATS189, the Potency is 2.82 µM (active).
With `CC(O)CN(C)C` (centres undefined), the activity, negative = inhibition in test [1] (parasite line A) was 11.7%; in test [1] (parasite line B), -4.96%. In addition, the Potency entry with 3D7, in the test with 7G8, in the test on AA1029, with AS120 and with ATS189 was “inactive” in each case.
Turning to `O=C(O)[C@H]1C(=CCO)O[C@H]2CC(=O)N12`, the activity, negative = inhibition in test [1] (parasite line A) is 6.84%; in test [1] (parasite line B), 1.77%. Also, the Potency entry in the test with 3D7, in the test with 7G8, in the test on AA1029, in the test on AS120 and in the test with ATS189 was “inactive” each time.
